Where “and” joins values, the source holds several entries; their conditions need not be identical. Equal entries are not always repeated. Among all 5,500 compounds or so, about 2,000 (36%) were called active. Another 18% or so got no clear call; they are omitted. No stated cut-off is given here; in the data, active means normalized growth mostly below about 0.91 (no sharp cut-off); inconclusive means no clear call, values can overlap the other calls; inactive means mostly above about 0.92. The list shows a part of the results.
Test: chemical genetic growth profiling, strain panel (AID 1159580);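 further: tested at 20 µM; growth read once vehicle control cultures reached saturation at 30 °C; 1 = growth at the plate median or of vehicle wells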
Details: S. cerevisiae deletion strains, growth OD

Measured: normalized growth

O=C1C(O)=C(O)C(=O)C(O)=C1O
inactive: locus YAL013W, strain DEP1, stronger effect = lower value 0.983 | locus YAL021C, strain ccr4, stronger effect = lower value 1 | locus YAL026C, strain drs2, stronger effect = lower value 1.02 | locus YAL030W, strain snc1, stronger effect = lower value 1 | locus YBL061C, strain skt5, stronger effect = lower value 1.03 | locus YBR009C, strain hhf1, stronger effect = lower value 0.992 | locus YBR021W, strain FUR4, stronger effect = lower value 1.01 | locus YBR023C, strain chs3, stronger effect = lower value 1.02 | locus YBR171W, strain sec66, stronger effect = lower value 1.02 | locus YBR229C, strain ROT2, stronger effect = lower value 0.964 | locus YBR231C, strain swc5, stronger effect = lower value 1.02 | locus YBR279W, strain paf1, stronger effect = lower value 1.01 | locus YCL011C, strain gbp2, stronger effect = lower value 0.991 | locus YCL016C, strain dcc1, stronger effect = lower value 1.02 | locus YCL029C, strain bik1, stronger effect = lower value 0.991 | locus YCL061C, strain MRC1, stronger effect = lower value 1.01 | locus YCL069W, strain vba3, stronger effect = lower value 1.03 | locus YCR088W, strain abp1, stronger effect = lower value 1.01 | locus YDL005C, strain med2, stronger effect = lower value 1.01 | locus YDL035C, strain GPR1, stronger effect = lower value 1 | locus YDL040C, strain nat1, stronger effect = lower value 0.997 | locus YDL074C, strain BRE1, stronger effect = lower value 0.968 | locus YDL101C, strain DUN1, stronger effect = lower value 0.965 | locus YDL134C, strain PPH21, stronger effect = lower value 0.983 | locus YDL185W, strain tfp1, stronger effect = lower value 0.959 | locus YDL192W, strain arf1, stronger effect = lower value 0.99 | locus YDR001C, strain nth1, stronger effect = lower value 1 | locus YDR069C, strain doa4, stronger effect = lower value 1.01 | locus YDR101C, strain arx1, stronger effect = lower value 1.01 | locus YDR137W, strain rgp1, stronger effect = lower value 0.984 | locus YDR150W, strain NUM1, stronger effect = lower value 0.968 | locus YDR159W, strain sac3, stronger effect = lower value 0.977 | locus YDR162C, strain NBP2, stronger effect = lower value 0.939 | locus YDR195W, strain ref2 0.999 | locus YDR297W, strain sur2, stronger effect = lower value 1.02 | locus YDR318W, strain mcm21, stronger effect = lower value 1.03 | locus YDR334W, strain swr1, stronger effect = lower value 1.01 | locus YDR335W, strain msn5, stronger effect = lower value 1.01 | locus YDR388W, stronger effect = lower value 0.991 | locus YDR392W, strain spt3, stronger effect = lower value 1.04 | locus YDR502C, strain sam2, stronger effect = lower value 0.996 | locus YEL003W, strain gim4, stronger effect = lower value 1.02 | locus YEL037C, strain rad23, stronger effect = lower value 0.998 | locus YEL061C, strain CIN8 (second series), stronger effect = lower value 1.01 | locus YEL061C, strain CIN8, stronger effect = lower value 0.987 | locus YER015W, strain faa2, stronger effect = lower value 1.01 | locus YER016W, strain bim1, stronger effect = lower value 1.01 | locus YER110C, stronger effect = lower value 0.986 | locus YER111C, strain swi4, stronger effect = lower value 0.991 | locus YER155C, strain BEM2 (second series), stronger effect = lower value 1.01 | locus YER155C, strain BEM2, stronger effect = lower value 1 | locus YER167W, strain BCK2, stronger effect = lower value 1.01 | locus YFR010W, strain ubp6, stronger effect = lower value 1 | locus YGL078C, strain dbp3, stronger effect = lower value 0.977 | locus YGL086W, strain mad1, stronger effect = lower value 1.02 | locus YGL167C, strain pmr1, stronger effect = lower value 1 | locus YGL173C, strain kem1, stronger effect = lower value 1.01 | locus YGL227W, strain vid30, stronger effect = lower value 1.01 | locus YGL240W, strain doc1, stronger effect = lower value 1.02 | locus YGL248W, strain PDE1, stronger effect = lower value 0.974 | locus YGL253W, strain hxk2, stronger effect = lower value 1 | locus YGR078C, strain PAC10, stronger effect = lower value 0.971 | locus YGR135W, strain pre9, stronger effect = lower value 0.968 | locus YGR229C, strain SMI1, stronger effect = lower value 0.969 | locus YGR252W, strain gcn5, stronger effect = lower value 1.04 | locus YHR013C, strain ard1, stronger effect = lower value 1.03 | locus YHR027C, strain rpn1, stronger effect = lower value 1.02 | locus YHR030C, strain SLT2, stronger effect = lower value 1 and 0.988 | locus YHR079C, strain IRE1 (second series), stronger effect = lower value 1 | locus YHR079C, strain IRE1, stronger effect = lower value 0.973 | locus YHR094C, strain hxt1, stronger effect = lower value 0.984 | locus YHR129C, strain ARP1, stronger effect = lower value 0.994 | locus YHR142W, strain chs7, stronger effect = lower value 1.02 | locus YHR200W, strain rpn10, stronger effect = lower value 1 | locus YIL066C, strain RNR3, stronger effect = lower value 0.977 | locus YIL073C, strain SPO22, stronger effect = lower value 1.07 | locus YIL125W, strain kgd1, stronger effect = lower value 0.967 | locus YIR030C, strain dcg1, stronger effect = lower value 0.993 | locus YJL092W, strain hpr5, stronger effect = lower value 1.01 | locus YJL095W, strain BCK1 (second series), stronger effect = lower value 1.02 | locus YJL095W, strain BCK1, stronger effect = lower value 0.991 and 0.993 | locus YJL115W, strain asf1, stronger effect = lower value 1 | locus YJL129C, strain trk1, stronger effect = lower value 1.03 | locus YJL134W, strain LCB3, stronger effect = lower value 0.995 | locus YJL154C, strain vps35, stronger effect = lower value 1.02 | locus YJL164C, strain tpk1, stronger effect = lower value 1 | locus YJL166W, strain qcr8, stronger effect = lower value 1.01 | locus YJL168C, strain set2, stronger effect = lower value 0.996 | locus YJL187C, strain SWE1 (second series), stronger effect = lower value 0.961 | locus YJL187C, strain SWE1, stronger effect = lower value 1.01 | locus YJR043C, strain POL32, stronger effect = lower value 1.03 | locus YJR066W, strain TOR1, stronger effect = lower value 0.941

Reference: PubChem BioAssay AID1159580 (chemical genetic matrix, 2015)
